Lassa entry inh: blocks Lassa virus binding to or entry into cells; AID 540256; Potency, µM (highest dose often 37.9 µM), for the others: top-dose activity change, negative = inhibition, hits mostly inhibitors; hit rate 1.2% among 300,000; Lassa virus pseudotype entry inhibition, cell reporter; calls by dose curve; tested in HEK293 cells; also: potency is read from the fitted curve at half-maximal effect; % is scaled to controls: 0 for no effect and ±100 for the full control effect; nearly all actives have a fitted effect of over 50% in size
Shiga inhibitor: Shiga toxin inhibition; hit rate 9.2% among 290,000; inhibition, % at 38.7 µM; Vero cells, Shiga toxin protein synthesis inhibition reporter; in the data active = inhibition mostly above about 28%, no sharp cut-off; inactive = mostly below about 43%; also: 0% is about no effect
Cycloheximide cs: affects cycloheximide protein synthesis inhibition readout, counter-screen; cell reporter, cycloheximide protein synthesis inhibition counterscreen; max response, %; hit rate 12% among 300,000; in the data active = max response mostly above about 13%, no sharp cut-off; inactive = mostly below about 14%; also: read at 38.3 µM for the half of the compounds with a filed dose; 0% is about no effect
Vaccinia Venus: vaccinia inhibition (Venus reporter) | Vaccinia virus Venus reporter expression, fluorescence | Potency, µM (top dose mostly 36.5 µM), for the others: top-dose activity change, negative = inhibition, actives largely listed as inhibitors | hit rate 0.46% among 330,000; calls by dose curve; tested in A549 cells; also: potency is read from the fitted curve at half-maximal effect; % is scaled to controls: 0 for no effect and ±100 for the full control effect; nearly all actives have a fitted effect of over 30% in size
Vaccinia mCherry: vaccinia inhibition (mCherry reporter). Potency, µM (doses to about 36.5 µM), for the others: at the highest dose activity change, negative = inhibition, most hits filed as inhibitors. Vaccinia virus mCherry reporter infection, fluorescence. hit rate 0.63% among 310,000; calls by dose curve; tested in A549 cells; also: potency is read from the fitted curve at half-maximal effect; % is scaled to controls: 0 for no effect and ±100 for the full control effect; nearly all actives have a fitted effect of over 35% in size
MARV entry inh: blocks Marburg virus binding to or entry into cells; hit rate 1.8% among 300,000; Marburg virus pseudotyped entry inhibition, cell reporter; AID 540276; Potency, µM (series often up to 37.8 µM), for inactives: at the highest dose activity change, negative = inhibition, usual class: inhibitors; calls by dose curve; tested in HEK293 cells; also: potency is read from the fitted curve at half-maximal effect; % is scaled to controls: 0 for no effect and ±100 for the full control effect
* = called active by the depositor; i = inactive; ? = inconclusive; · = not tested or not shown; [ ] = remark or other dose. This excerpt belongs to a sample that is enriched for hits.

SMILES | Lassa entry inh | Shiga inhibitor | Cycloheximide cs | Vaccinia Venus | Vaccinia mCherry | MARV entry inh
c1ccc(CN2CCN(C3CCCSc4ccccc43)CC2)cc1 (stereo not given) | ? | · | · | -10.7% | i | 15.8µM*
Fc1ccc(NC(=S)Nc2ccc(Br)cc2)cc1 | ? | 5.3 | 33.4* | ? | ? | -37.7%
CCNC(=O)C1(C)CCN(C(=O)c2ccc(F)c(Cl)c2)C1 (stereo not given) | · | · | · | -5.2% | 27.6% | ·
Cc1cccc(/C=C/c2ccccc2)n1 | ? | · | · | -11.1% | i | ?
CCN1CCc2nc(NC(=O)c3ccc4c(c3)OCCO4)sc2C1 | ? | 97.9* | 32.9* | · | · | 0.6%
O=C(CSc1nnc(-c2ccc3c(c2)OCCO3)o1)N1CCCC1 | ? | 42.8 | 43.9* | -44.0% | · | ?
CC(=O)Nc1ccc(Nc2nc(Nc3ccc(Cl)cc3)nc(N3CCOCC3)n2)cc1 | · | · | · | -23.4% | -19.5% | ·
Cc1onc(-c2ccccc2Cl)c1C(=O)Nc1ccc(Cl)cn1 | · | 12.5 | 10.5* | · | · | ·
O=C(Nc1nc2ccccc2s1)c1ccc(Cl)s1 | · | 85.8* | 31.6* | -8.1% | 3.8% | ·
CCc1ccc(-c2nc(CS(=O)CC(=O)NC3CCCCCC3)c(C)o2)cc1 (stereo not given) | · | 14.8 | 14.4* | · | · | ·
COc1cc(C)nc(NCc2ccccc2)n1 | 8.6% | 8.3 | 9.4 | 4.4% | -6.1% | 6.2%
O=C1CCc2cc(-c3csc(-c4ccc(O)cc4)n3)ccc2N1 | · | · | · | -10.3% | -25.1% | ·
CNC(=O)c1sc(-c2cccs2)nc1C | 3.8% | 33.9 | 35.9* | 1.3% | 8.9% | 7.1%[46.1 µM]
Cc1ccc(Nc2nc(-c3sc(NC(=O)c4ccc([N+](=O)[O-])cc4)nc3C)cs2)cc1 | · | -6.0 | 0.8 | · | · | 0.0%
COc1ccc(NC(=O)CN2CCN(CC(=O)Nc3ccc(F)cc3F)CC2)cc1 | ? | 30.3* | 24.4* | -12.1% | -8.2% | 10.6%[46.1 µM]
O=C(Nc1ccc(Br)cc1)Nc1ccccc1Cl | · | 103.0* | 68.3* | ? | i | ·
CC(C)c1ccc(Nc2c(-c3ccsc3)nc3ccc(Cl)cn23)cc1 | 14.4%[46.1 µM] | · | · | -9.6% | -7.2% | -2.1%[46.1 µM]
C#CCOCCOCCOCCNc1nc(N2CCN(C(=O)CCCCCCCCCCNC(=O)Cn3cc(C[C@@H](C)O)nn3)CC2)nc(N2CCN(C(=O)CCCCCCCCCCNC(=O)[C@@H]([C@H](C)O)n3cc(C)nn3)CC2)n1 | · | · | · | ? | -26.1% | ·
COc1cccc(CNC(=O)CCCn2ncn3c(cc4occc43)c2=O)c1OC | 11.0%[46.1 µM] | · | · | -8.3% | -8.6% | 22.0%[46.1 µM]
CCN(C(=O)c1cc2cc(OC)ccc2oc1=O)c1ccccc1 | 0.0% | 21.6 | 7.4 | -12.3% | -16.6% | -8.6%
COc1ccccc1NC(=O)c1sc2nc(C)c(C(=O)Nc3ccc(C)cc3C)c(-c3ccco3)c2c1N | 4.6%[46.1 µM] | 14.1 | 0.6 | -19.1% | i | ?
Cc1ccc2nc(NC(=O)CCNS(=O)(=O)c3ccc(Br)s3)sc2c1 | 2.6% | 66.9 | 25.6* | · | · | 5.7%
O=C(C(=S)N1CCOCC1)c1c[nH]c2ccccc12 | 4.0% | 10.2 | -2.7 | -7.9% | -8.7% | ?
Cc1c(C(=O)N(C)c2cccc(Cl)c2)cnn1-c1ccccc1 | · | 60.2* | 38.8* | · | · | ·
CCC1CN(C(=O)Nc2ccccc2F)c2cc(C)ccc2O1 (stereo not given) | -9.4%[46.1 µM] | · | · | -5.1% | 1.5% | ·
SMILES | Lassa entry inh | Shiga inhibitor | Cycloheximide cs | Vaccinia Venus | Vaccinia mCherry | MARV entry inh
CC(CCc1ccc(O)cc1)NCCC(c1ccccc1)c1ccccc1 (stereo not given) | ? | -7.5 | -2.1 | -17.0% | ? | 7.08µM*
Cc1cccc(OCCn2c(=O)oc3ccc(C)cc32)c1 | -9.1%[46.1 µM] | 78.8* | 41.8* | -14.8% | -14.5% | -13.0%[46.1 µM]
O=C(NC(=S)Nc1ccc2c(c1)OCO2)c1ccc(Cl)cc1 | ? | 107.9* | 76.4* | -18.6% | i | -2.5%
COc1cc(/C(C)=N/N2CCOCC2)cc(OC)c1OC | · | 5.7 | -4.4 | 2.5% | i | ·
C/C(=N\NC(=O)c1c(Cl)cnn1C)c1cccc(NC(=O)C(C)C)c1 | -0.6% | -4.5 | 1.1 | -15.7% | -18.0% | -33.4%
CCc1ccc(NC(=O)c2noc(C(C)C)c2[N+](=O)[O-])cc1 | · | 150.6* | 47.6* | · | · | ·
O=C(O)CN1C(=O)/C(=C\c2cc(Br)ccc2OCc2ccccc2Cl)SC1=S | ? | 77.3* | 41.8* | -3.2% | i | -26.0%[46.1 µM]
Cc1cccc(/C=N/NC(=O)c2ccc(F)cc2)n1 | · | 39.8* | 20.0* | · | · | ·
O=S1(=O)CCOC[C@H](CC2CCCCC2)N1Cc1ccccc1Br | · | 4.4 | -1.3 | -10.2% | -0.4% | ·
CCCc1noc2c1/C(=N\O)CC(CC(C)SCC)C2 (stereo not given) | 1.5% | 19.2* | 32.9* | -14.9% | -15.4% | 7.8%
